# The list is not random: actives were taken first. Their share in the collection is about 4.7%.
# D1 potentiator – Potentiators of Human D1 Dopamine Receptor: qHTS | D(1A) dopamine receptor (Homo sapiens), P21728 | HEK293 TREx D1 cells, calcium flux, dopamine EC20 potentiation | potentiation, % at 10 µM | 360,000 tested, 0.036% active; in the data active means potentiation above about 30%
# Target sequence (P21728 whole entry, looked up): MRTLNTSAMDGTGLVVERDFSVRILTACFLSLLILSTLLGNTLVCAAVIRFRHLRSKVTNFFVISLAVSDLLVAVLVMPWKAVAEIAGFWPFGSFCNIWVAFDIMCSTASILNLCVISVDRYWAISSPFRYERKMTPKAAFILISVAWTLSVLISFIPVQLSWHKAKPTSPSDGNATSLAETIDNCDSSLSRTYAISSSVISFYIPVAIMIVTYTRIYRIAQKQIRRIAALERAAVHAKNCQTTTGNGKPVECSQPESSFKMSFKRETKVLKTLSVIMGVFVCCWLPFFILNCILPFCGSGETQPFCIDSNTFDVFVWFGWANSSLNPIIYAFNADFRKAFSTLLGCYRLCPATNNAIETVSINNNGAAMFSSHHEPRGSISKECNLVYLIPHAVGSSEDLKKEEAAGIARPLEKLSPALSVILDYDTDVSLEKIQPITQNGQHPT
# TRHR ag – qHTS for Small Molecule Agonists and Allosteric Enhancers of Human TRH Receptor: Primary Screen for Agonists; Thyrotropin-releasing hormone receptor (Homo sapiens), P34981; TRHR cells, calcium flux fluo-8, FDSS agonist mode; activation, % at 2 µM; 360,000 tested, 0.18% active; AID 493084, 2011
#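 Read-out: compound-evoked intracellular calcium rise in TRHR cells, fluo-8 dye, kinetic FDSS fluorescence at 1 s/cycle following a 10-cycle baseline. Cells cultured overnight before dye loading (30 min–1.5 h, RT).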
# D1 antagonist – Antagonist of Human D 1 Dopamine Receptor: qHTS; activity change, negative = inhibition, % at 10 µM; HEK293 TREx D1 cells, calcium flux, dopamine EC80; hits give low values; 360,000 tested, 3.2% active; D(1A) dopamine receptor (Homo sapiens), P21728; in the data active means activity change below about -30%
#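 Compound effects on dopamine-evoked calcium signalling were measured in tetracycline-induced HEK293 Trex D1 cells. Dopamine at EC80 followed a 180 s compound pre-read, and fluorescence was tracked kinetically for 180 s more.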
# D1 ag – Allosteric Agonists of the Human D1 Dopamine Receptor: qHTS. HEK293 T-REx D1 cells, calcium flux, agonist mode. activation, % at 2 µM. 360,000 tested, 1% active. AID 504660, 2011
#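 Agonism was scored from calcium flux recorded over 180 s (1 read/s) after pintool compound addition, following a 10-cycle baseline. Cells were inducible force-coupled HEK293 TREx D1, plated overnight at 30 C and loaded with no-wash calcium dye.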
# TRHR enhancer – qHTS for Small Molecule Agonists and Allosteric Enhancers of Human TRH Receptor: Primary Screen for Enhancers; TRHR cells, fluo-8 calcium fluorescence, EC20 TRH enhancement; enhancement, % at 2 µM; 360,000 tested, 0.66% active; AID 493056, 2011; in the data active means enhancement above about 30%
#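 Enhancer read-out: after compound pinning and an initial kinetic agonist-mode read, an EC20 of TRH (10 nM final) was injected and fluo-8 calcium signal (Ex 480/Em 530) followed at 1 s/cycle for 100 cycles in TRHR-expressing cells.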
# Hits are given with their value; 0 = inactive; - = no result given. Unless noted, no stated cut-off is given here; in the data, active means activation above about 30%; inactive means the rest.
SMILES,D1 potentiator,TRHR ag,D1 antagonist,D1 ag,TRHR enhancer
Cc1ccc2c(c1)NC(c1cccnc1)=NC(c1ccc(F)cc1)=N2,0,0,0,0,0
O=C(Cc1ccc(Br)cc1)Nc1cccc(-c2cn3c(n2)SCC3)c1,0,0,-41,0,0
CCN(CC)C(=O)c1nn(-c2ccc(OC)cc2)c(=O)c2c(N)scc12,0,0,0,0,0
COC(=O)c1ccc2c(=O)n(CCCCCC(=O)N3CCN(c4ccccc4)CC3)c(=O)[nH]c2c1,0,0,-36,0,0
O=C(/C=C/c1ccc(Cl)cc1Cl)Nc1cccc(S(=O)(=O)NC2=NCCC2)c1,0,0,-31,0,0
COc1ccc2nc(-c3ccccc3)cc(OC)c2c1,0,0,-60.5,0,0
CCOC(=O)c1cccc(NC(=O)Cn2nc3c(cc2=O)CCCC3)c1,0,0,0,0,0
CCCCC(=O)Nc1ccc(C(=O)NCCN2CCOCC2)cc1,0,0,-57.7,0,0
Cc1ccc(CNc2nc3ccc(Cl)cc3n3cnnc23)cc1,0,0,0,0,0
O=C(CCNC(=O)c1ccccc1)NCCCc1ccccc1,0,0,0,0,0
COc1ccccc1NS(=O)(=O)c1ccc(Cl)c(NC(=O)C(C)N2C(=O)c3ccccc3C2=O)c1 (stereo not drawn),0,0,0,0,0
O=C(O)COn1c(-c2ccccc2)nc2ccc(Cl)cc21,0,0,0,0,0
CCOc1ccc(C2=Nn3c(nnc3-c3ccccn3)SC2)cc1,0,0,0,0,0
O[C@@H](c1cc(C(F)(F)F)nc2c(C(F)(F)F)cccc12)[C@H]1CCCCN1,0,0,0,44.2,0
C/C(=N\NC(N)=S)C1=CCC2C3CC[C@H]4CC(O)CC[C@]4(C)C3CC[C@]12C (stereo partly drawn),0,0,0,0,0
CCc1ccc(NC(=O)c2ccc(F)c(S(=O)(=O)N3CCC(C)CC3)c2)cc1,0,0,0,0,0
O=C(c1cc2c(s1)-c1ccccc1OC2)N1CCc2ccccc2C1,0,0,-54,0,0
Cc1ccc(C(=O)Nc2ccc(Oc3cccc(C(F)(F)F)c3)nc2)cc1,0,0,-31,0,0
Cc1nn(CC(=O)NCCc2ccccc2)c(=O)c2cccn12,0,0,0,0,0
Cc1ccc(-n2c(C)cc(/C=N/Nc3ccc([N+](=O)[O-])cn3)c2C)cc1,0,0,-46,0,0
Cc1cc(C2=NNC(=Nc3ccccc3)SC2)c(C)n1C,0,0,-31.8,0,0
CN(CCC#N)C(=O)COC(=O)c1ccc(Cl)cc1O,0,0,-34,0,0
CC(C)(C)c1ccc(S(=O)(=O)NCCc2ccncc2)cc1,0,0,-95,0,0
CN(C)CCNc1ncnc2c1cnn2-c1ccc(Cl)cc1,-,0,0,33,0
COc1ccccc1Cc1nc2ccccc2nc1SCC(=O)NCc1ccc(F)cc1,0,0,0,0,0
SMILES,D1 potentiator,TRHR ag,D1 antagonist,D1 ag,TRHR enhancer
Cc1ccc(S(=O)(=O)Nc2ccc3c(c2)OCCO3)cc1C,0,0,0,0,0
COc1ccc(CCN(C)CCCN2CC(c3ccccc3)CC2=O)cc1OC (stereo not drawn),0,0,-39,0,0
Clc1ccc(SCCCCN2CCNCC2)cc1,0,0,-45,120,0
Cc1nc(-c2ccc(Cl)cc2)sc1CCNC(=O)Cc1ccc(F)cc1,0,0,0,0,0
Cc1ccc(-c2nn(-c3cc(Cl)ccc3[N+](=O)[O-])c(=O)c3ccccc23)cc1C,0,0,-49,0,0
Oc1ccccc1CNc1cccc2cccnc12,0,0,0,0,0
O=S(=O)(c1ccc2c(c1)OCCO2)N1CCN(S(=O)(=O)c2cccs2)CC1,0,0,0,0,0
CCOc1ccc(NS(=O)(=O)c2ccc(C(=O)N3CCCCC3)cc2)cc1,0,0,0,50.4,0
Cc1c(C(=O)OCC(=O)N2c3ccccc3CC2C)oc2ccccc12 (stereo not drawn),0,0,-65,0,0
O=C1S/C(=C\c2ccc(N3CCOCC3)o2)C(=O)N1Cc1ccc(F)cc1,0,0,0,42.3,0
Cc1ccc(NC(=O)c2ccc3[nH]c(=O)c(=O)[nH]c3c2)nc1,0,0,0,0,0
Cc1cc(OCC(=O)Nc2cccc(S(=O)(=O)NC3=NCCCCC3)c2)ccc1Cl,0,0,-30.8,0,0
Cc1c(C(=O)N(Cc2ccco2)Cc2ccccc2Cl)oc2ccc(F)cc12,0,0,0,0,0
Cc1c(Cl)cccc1NC(=O)CN1C(=O)COc2ccc(S(=O)(=O)Nc3ccccc3)cc21,0,0,0,0,0
Cc1ccc(-c2nc3c4ccccc4n(CC(=O)N4CCN(c5ccccc5F)CC4)c(=O)n3n2)cc1,0,0,-,0,0
Cc1nc(C(=O)Nc2ccccc2)sc1C1(C)CC(c2cccc([N+](=O)[O-])c2)=NO1 (stereo not drawn),0,0,-33.5,0,0
CCc1ccc(NS(=O)(=O)c2[nH]ncc2C(=O)OC)cc1,0,0,-38,0,0
Cc1ccc(NC(=O)CSCc2cnn(-c3ccccc3)c2-n2cccc2)c(Cl)c1,0,0,0,0,0
O=C(c1cc(-c2cccc(Cl)c2)on1)N1CCCCC1,0,0,0,0,0
COc1ccc(N=C2NC(=O)S/C2=C\c2ccc(N(C)C)cc2)cc1,0,0,0,67,0
CC(=O)N1N=C(c2ccc(C)cc2)OC1c1cccnc1 (stereo not drawn),0,0,-31.8,0,0
COC(=O)c1ccc(CSc2nc3ccccc3[nH]2)o1,0,0,0,0,0
COc1ccc(C)cc1NC(=O)c1cc(S(=O)(=O)NCCC2=CCCCC2)ccc1F,0,0,0,0,0
CC(C)Oc1ccc(C(=O)Nc2c3c(nn2C(C)(C)C)CS(=O)(=O)C3)cc1,0,0,0,0,0
O=C(Nc1cccnc1)c1cc2c(s1)-c1ccccc1OC2,0,0,-46,0,0
C=CCn1c(SCc2ccccc2)nc(O)cc1=O,0,0,0,0,0
CCOc1cc(CNCCO)cc(Br)c1OCc1ccccc1Cl,0,0,0,68,0
